From PubChem BioAssay (NCI)
This is part of a sample that, as a whole, favours compounds with a hit. Of some 83,000 tested, about 20% had one in any assay.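 Cell lines were cultured in 96-well plates, exposed to a single compound concentration, and assessed for percent growth 48 hours later.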 A number with no mark means an inactive call. Calls of active or inactive are those of the source. Rule for the calls: active = growth percent below 10; inactive = the rest.

Tests used:
Test in all cases: NCI-60 one-dose screen, 48 h (100 = growth as untreated, 0 = no growth, -100 = all killed)
Details in all cases: 10 µM unless noted
NCI-H23 lung = tested on: NCI-H23 lung
NCI-H226 lung = tested on: NCI-H226 lung
NCI-H322M lung = tested on: NCI-H322M lung
HOP-62 NSCLC = tested on: HOP-62 NSCLC
NCI-H460 lung = tested on: NCI-H460 lung
HOP-92 NSCLC = tested on: HOP-92 NSCLC
NCI-H522 lung = tested on: NCI-H522 lung
A549/ATCC NSCLC = tested on: A549/ATCC NSCLC
786-0 renal = tested on: 786-0 renal
COLO 205 colon = tested on: COLO 205 colon
DU-145 prostate = tested on: DU-145 prostate
K-562 leukemia = tested on: K-562 leukemia
MALME-3M melanoma = tested on: MALME-3M melanoma
MDA-MB-231 breast = tested on: MDA-MB-231 breast
RXF 393 renal = tested on: RXF 393 renal
SF-268 CNS = tested on: SF-268 CNS
SF-295 CNS = tested on: SF-295 CNS
SF-539 CNS = tested on: SF-539 CNS
UACC-257 melanoma = tested on: UACC-257 melanoma
M14 melanoma = tested on: M14 melanoma

Structure (SMILES)	growth (NCI-H23 lung)	growth (NCI-H226 lung)	growth (NCI-H322M lung)	growth (HOP-62 NSCLC)	growth (NCI-H460 lung)	growth (HOP-92 NSCLC)	growth (NCI-H522 lung)	growth (A549/ATCC NSCLC)	growth (786-0 renal)	growth (COLO 205 colon)	growth (DU-145 prostate)	growth (K-562 leukemia)	growth (MALME-3M melanoma)	growth (MDA-MB-231 breast)	growth (RXF 393 renal)	growth (SF-268 CNS)	growth (SF-295 CNS)	growth (SF-539 CNS)	growth (UACC-257 melanoma)	growth (M14 melanoma)
CC(=O)n1c(/C(C#N)=C/c2ccc(N(C)C)cc2)cc2ccccc21	40.5%	61.1%	53.3%	31.3%	15%	70.9%	23.1%	48.8%	41.3%	16.5%	35.8%	15%	57%	44.7%	24.6%	56.9%	7.39% (active)	17.1%	68.6%	26.8%
COc1cc(/C=C2\C(=O)N(CC(O)COc3cc(O)c4c(=O)cc(-c5ccccc5)oc4c3)c3ccccc32)cc(OC)c1O (stereo not given)	88.8%	99.7%	96.5%	87.9%	85%	82.4%	64.1%	95.4%	98%	113%	85.6%	71.4%	99.1%	84.6%	101%	80%	95.1%	88.1%	110%	88.7%
O=C(/C=C/c1cccc2ccccc12)Nc1ncc(Cc2ccccc2)s1	22.1%	28.4%	12.5%	28.7%	2.17% (active)	70.3%	34.5%	19.5%	34.3%	12.1%	21.2%	8.6% (active)	21.7%	25%	-10% (active)	50.8%	-40.1% (active)	-24.4% (active)	60.8%	-21.3% (active)
CN1CCN(CCOc2ccc(-c3cnc4c(-c5ccccc5F)cnn4c3)cc2)CC1	46.5%	105%	57.9%	64.7%	-63.3% (active)	2.22% (active)	66.8%	22.4%	-73.5% (active)	-79.3% (active)	60.9%	-50.3% (active)	7.94% (active)	29.2%	50%	63.9%	65%	51.3%	-7.9% (active)	-80.3% (active)
COc1cc2c(cc1-c1c(C)noc1C)ncc1nc(C3CC3)n([C@H](C)COC(F)F)c12	65.4%	58.1%	47.8%	43.4%	60.7%	37%	27.4%	36.1%	51.6%	25.1%	72.4%	30.4%	80.4%	51%	53.9%	71.2%	56.8%	39.4%	36.3%	44.2%
O=C1OC(c2ccc(Cl)c(Cl)c2)=C/C1=C/c1cccc([N+](=O)[O-])c1	88.1%	86.3%	102%	94.2%	102%	94.3%	90.9%	97.4%	105%	108%	109%	99%	101%	108%	96.4%	97.9%	101%	103%	103%	106%
O=C1/C(=C\C(Cl)=C/c2ccc([N+](=O)[O-])cc2)SC(=S)N1CCc1ccc(O)cc1	-57.9% (active)	-63.3% (active)	2.21% (active)	12.9%	0.441% (active)	-3.03% (active)	0.0131% (active)	3.64% (active)	-46.4% (active)	-43.8% (active)	5.69% (active)	6.62% (active)	-64.5% (active)	6.88% (active)	-72.5% (active)	9.96% (active)	-31.4% (active)	-75.4% (active)	4.06% (active)	-27.5% (active)
Clc1ccccc1-c1nc(Nc2nc3ccccc3s2)nc(C(Cl)(Cl)Cl)n1	76.4%	95%	24.6%	40.5%	1.36% (active)	55.6%	88.4%	18%	75.8%	10.9%	15.9%	50.8%	79.6%	14.5%	16.7%	81.7%	37.8%	32.8%	83.9%	80.1%
CC1(C)C(=O)/C(=C\c2ccccn2)C[C@]2(C)[C@H]3CC[C@@H]4[C@@H](C(=O)/C=C/c5ccccn5)CC[C@@]4(C)[C@]3(C)CC[C@@H]12	-49.2% (active)	-33.8% (active)	21.3%	-26.7% (active)	-36.2% (active)	-31.9% (active)	-23.3% (active)	5.27% (active)	-69.4% (active)	-34.4% (active)	-77.1% (active)	0.811% (active)	-35.8% (active)	-60% (active)	-90.7% (active)	9.75% (active)	-77.9% (active)	-43.5% (active)	7.39% (active)	3.45% (active)
